Consider 95 compounds from PubChem BioAssay AID1209 (Sanford-Burnham Center for Chemical Genomics, 2008).

In general, inhibition refers to the relative decrease from the control value, in per cent.

About 810 (0.43%) of roughly 190,000 compounds were called active. This is one part of a sample in which actives are shown more often than they occur. Unmarked numbers belong to inactive results. No stated cut-off is given here; in the data, active means inhibition above about 50%; inactive means the rest.

The target in this assay is Mannose-6-phosphate isomerase (Homo sapiens) (UniProt P34949). Put plainly: inhibitors of human PMI, primary screen, biochemical, fluorescence intensity, coupled assay (AID 1209).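 Further: plate controls were DMSO vehicle for no effect and wells lacking substrate for full effect.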 To be noted: purified PMI enzyme, at 20 µM, stronger effect = higher value.
Mannose-6-phosphate isomerase (Homo sapiens), sequence (P34949 whole entry, looked up): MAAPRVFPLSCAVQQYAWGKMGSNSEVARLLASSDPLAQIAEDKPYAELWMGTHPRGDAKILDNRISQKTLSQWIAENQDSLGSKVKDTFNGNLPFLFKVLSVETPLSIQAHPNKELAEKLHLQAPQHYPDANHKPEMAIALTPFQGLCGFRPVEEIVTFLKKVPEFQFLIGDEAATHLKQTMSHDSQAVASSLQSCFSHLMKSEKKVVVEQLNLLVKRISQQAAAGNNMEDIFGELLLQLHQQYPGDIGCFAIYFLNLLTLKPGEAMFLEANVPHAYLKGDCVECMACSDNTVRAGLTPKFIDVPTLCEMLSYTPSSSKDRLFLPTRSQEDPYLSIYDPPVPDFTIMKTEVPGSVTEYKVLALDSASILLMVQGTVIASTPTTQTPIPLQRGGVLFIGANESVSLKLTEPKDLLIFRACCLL
`CCOc1ccc(S(=O)(=O)Nc2ccc(O)c(Sc3ncn[nH]3)c2)cc1`: the inhibition is 3.2%.
As for `CCc1ccc(C(=O)CSc2ncn[nH]2)cc1`, the figure is 42.1%; as for `O=C1CN(CC(=O)Nc2ccc(SC(F)F)cc2)CCN1`, 2.5%.
As for `CCOC(=O)Cn1nc(C)c([N+](=O)[O-])c1C`, the inhibition was -27.5%.
As for `COCCn1c(C(=O)N2CCCC2)cc2c1C[C@H]1CN(C(=O)c3ccccc3)[C@@](Cc3ccc(F)cc3)(C(=O)OC)[C@@H]21`, the inhibition was 13.8%.
Take `CCOC(=O)CC1C(=O)NCCN1C(=O)c1c(F)cccc1F` (stereo not given): the inhibition is 50.5% (active).
`COC(=O)c1c(NC(=O)/C=C/c2ccco2)sc2c1CCC2`: the inhibition is -2.8%.
As for `COc1ccccc1N1C(=N)S/C(=C\c2ccc(-c3ccccc3C(=O)O)o2)C1=O`, the inhibition is -36.9%.
The figure for `Cn1c(-c2cccc(Br)c2)n[nH]c1=O` is -8.4%; for `CCN(CC)c1cc(NCCO)c([N+](=O)[O-])c2nonc12` it is 37.9%.
As for `COc1cc(/C=C/C(=O)CC(=O)/C=C/c2ccc(O)c(OC)c2)ccc1O`, the figure is 5.3%; as for `CC(C)(C)C1CCC(=NNC(=O)c2ccccc2-n2cccc2)CC1` (stereo not given), 21%.
The figure for `COc1cccc(NC(=O)Nc2ccc3nsnc3c2)c1` is 1.7%.
As to `CCOC(=O)Cc1csc(NC(=O)NC2(C(F)(F)F)Oc3cc(Cl)c(Cl)cc3O2)n1`, the inhibition is 57.5% (active).
In the case of `O=[N+]([O-])c1cc(Cl)c(O)c2ncccc12`, the inhibition is 51.7% (active).
As for `COc1ccc(S(=O)(=O)/N=C2/C=CC(=O)C(C)=C2C)cc1`, the inhibition is 14.5%.
The figure for `CC1CCCC2(C1)NC(=S)N(c1ccccc1)N2` (stereo not given) is -48.4%; for `Cc1nnc(NC(=O)c2c(-c3ccccc3)noc2C)s1` it is 0.7%.
The figure for `CSc1ccc(-c2nc(O)c3cnccn23)cc1` is -16.4%.
For `O=[N+]([O-])c1ccc(Cl)c(/C=N/NC(=S)Nc2ccccc2)c1`, the inhibition was 66.2% (active).
In the case of `O=C(COC(=O)c1cc(Cl)cc(Cl)c1)NCCN1C(=O)CSC1=O`, the inhibition was 55.7% (active).
For the compound `Fc1ccc(Nc2nc3ccccc3s2)cc1`, the inhibition is 7.9%.
The figure for `COc1ccc(/C=N\NC(=O)COc2ccc(C(C)(C)C)cc2)cc1Cn1nc(C)cc1C` is -2.3%.
Take `CC(=O)c1[nH]c(C)c(C(C)=O)c1C`: the inhibition is 11%.
As for `CCOC(=O)c1c(Cc2ccccc2)c[nH]c1C`, the figure is -17.6%; as for `O=c1cc(O)c2sc(Nc3cccc(C(F)(F)F)c3)nc2[nH]1`, 52.4% (active); as for `COC(=O)c1ccc(-c2nc(-c3ccc(Br)o3)no2)cc1`, 10.6%.
Regarding `CC(C)(C)NC(=O)Nc1ccc2nccnc2c1`, the inhibition is 4.4%.
As for `CCCSc1nnc2[nH]c(=O)cc(N)n12`, the figure is -1.4%.
Turning to `CCCOc1ccc(C2/C(=C(/O)c3ccc(F)cc3)C(=O)C(=O)N2CCCN(C)C)cc1` (stereo not given), the inhibition was 16.2%.
Consider `Cc1cc2ccccc2n1CCNC(=O)c1ccccc1`, for which the inhibition is -10.2%.
Consider `C=CCn1c(COc2ccc3c(c2)CCCC3)nnc1SCC(=O)Nc1cccc(SC)c1`, for which the inhibition was 15%.
The figure for `CC(C)Nc1nc(NC(C)C)nc(N(C)C#N)n1` is 3.3%; for `CN(c1ccccc1)S(=O)(=O)c1cccc(C(=O)NCCc2ccc(O)c(O)c2)c1` it is 54.9% (active).
For `CCN1CCN(S(=O)(=O)c2cc(OCC(=O)NC3CCCCC3)c(C)cc2Cl)CC1`, the inhibition is 11.7%.
As to `O=C1NCCCC2c3cc(O)c4ccccc4c3OC12N1CCCCC1` (stereo not given), the inhibition is 21%.
Take `COC(=O)c1ccc(COC(=O)C23CC4CC(CC(O)(C4)C2)C3)o1`: the inhibition was 1.1%.
`Cc1cccc(N2C(=O)CC(Sc3ncn[nH]3)C2=O)c1` (stereo not given): the inhibition is 34.7%.
`O=C(NCc1ccccn1)Nc1cccc(NC(=O)NCc2ccccn2)c1`: the inhibition was 14.5%.
With `Cc1ccc(N=Cc2ccc(O)cc2O)cc1F`, the inhibition is 9.4%.
The figure for `CC[n+]1ccc(/C=C/c2ccc(N(C)C)cc2)c2ccccc21` is 1%.
Consider `CCOc1cc(NC(=S)NCCCOC)c(OCC)cc1NC(=O)c1cccs1`, for which the inhibition is 17.4%.
Regarding `CCOC(=O)/C(C(=O)Nc1ccc(Br)cc1)=C1/NC(C)(C)Cc2ccccc21`, the inhibition is 3.3%.
With `c1ccc(CC2CCN(Cc3nc(-c4ccccc4)no3)CC2)cc1`, the inhibition was 16.3%.
As for `C=CCN1C(=O)N/C(=C/c2ccccc2OCC(=O)Nc2ccc(F)cc2)C1=O`, the figure is 2.1%; as for `COc1ccc(C2=NN(C(=O)CSc3nnc(C)n3C)C(c3ccco3)C2)cc1` (stereo not given), -23.9%.
On to `Cc1nn(-c2ccccc2)c(N)c1Sc1cccc([N+](=O)[O-])c1`, for which the inhibition is 5.2%.
`CC1(C)Cc2nc3sc4c(=O)n(Cc5ccccc5)cnc4c3cc2CS1`: the inhibition was -8.6%.
As for `O=C1c2ccccc2C(=O)N1c1ccc(-c2nc3ccccc3o2)cc1`, the inhibition was -2.8%.
The figure for `C[C@@](Cc1ccc(O)c(O)c1)(NN)C(=O)O` is 12.9%.
Regarding `C=CCn1c(NC(=O)c2ccco2)c(S(=O)(=O)c2ccccc2)c2nc3ccccc3nc21`, the inhibition was 7.1%.
In the case of `COC(=O)c1ccc(OC(=O)c2ccco2)cc1`, the inhibition was -5%.
As for `O=C(NCCN1CCOCC1)NC1(C(F)(F)F)Oc2ccccc2O1`, the inhibition is 8.2%.
Take `COCCCN=C(c1ccco1)n1c(=S)nc(-c2ccco2)n(CCCOC)c1=S`: the inhibition was 52.4% (active).
The figure for `Clc1ccc(N/N=C/c2ccncc2)cc1Cl` is 5.3%; for `O=C(CNC(=O)c1ccc(S(=O)(=O)N2CCCC2)cc1)N/N=C/c1ccc(Cl)cc1Cl` it is 9.4%; for `COCCNC(=S)Nc1cc(S(=O)(=O)N2CCOCC2)ccc1N1CCCCC1` it is 63.1% (active).
With `CC1=C/C(=N\OS(=O)(=O)c2ccccc2)C(C)=CC1=O`, the inhibition was 106% (active).
The figure for `Cn1nnnc1SCc1ccc(C(=O)Nc2ccccc2F)cc1` is 9%; for `Cc1ccc2c(c1)cc(CN(Cc1ccc3c(c1)OCO3)S(=O)(=O)c1ccccc1)c1nnnn12` it is 12.1%.
The figure for `Cc1ccc(-n2c(C)n[nH]c2=S)cc1` is 11.4%; for `COc1ccc(C2=Nn3c(nnc3-c3ccco3)SC2)cc1` it is -15.3%; for `Cc1ccc(-n2[nH]c(C)c(C=Nc3ccc4[nH]c(=O)[nH]c4c3)c2=O)cc1` it is 16.2%.
With `CN1c2ccccc2N(C)C1(C)c1ccccc1`, the inhibition was 26.1%.
With `CC(=O)c1cnc(-c2ccccc2Cl)s1`, the inhibition was 0.5%.
As for `Oc1ccc(/C=N/N=C(c2ccccc2)c2ccccc2)c(O)c1O`, the figure is 67.9% (active); as for `CC1(c2ccccc2)NC(=O)N(CC(=O)Nc2cc(S(=O)(=O)N3CCOCC3)ccc2Cl)C1=O` (stereo not given), 1.7%; as for `O=C(/C=C/Sc1ncn[nH]1)c1ccc(Cl)cc1`, 50.3% (active).
Take `CCOCC(=O)Nc1nc2ccc(OCC)cc2s1`: the inhibition was -3%.
As for `COc1ccc(-c2cc(C(=O)Nc3cc(S(=O)(=O)N4CCOCC4)ccc3N3CCOCC3)c3ccccc3n2)cc1`, the figure is -22.7%; as for `CCOC(=O)C1=C(C)NC(=O)CC1c1cc2c(cc1[N+](=O)[O-])OCO2` (stereo not given), 53.2% (active); as for `Cc1nc2c(C(=O)NCCc3ccccc3Cl)c[nH]n2c(=O)c1Cl`, 2.9%.
The figure for `Cc1cc(C)c(C#N)c(SCc2[nH]nc3c2C(c2ccc(F)cc2)C(C#N)=C(N)O3)n1` (stereo not given) is 12.8%; for `O=C(O)c1ccc(-c2nc(-c3ccccc3)cs2)cc1` it is -11.3%.
In the case of `CN1CSC2=C(C#N)C(c3cccc(OCc4ccccc4)c3)CC(=O)N2C1` (stereo not given), the inhibition was 29.7%.
Regarding `O=c1cc(-c2ccc(O)c(O)c2)oc2c(C3O[C@H](CO)[C@@H](O)[C@H](O)[C@H]3O)c(O)cc(O)c12` (stereo not given in full), the inhibition is 51.9% (active).
As for `CC(C)(C)C(=O)CSc1nc2c(c(-c3cccs3)c1C#N)CCC2`, the figure is -25.9%; as for `O=[N+]([O-])c1cc(/C=N/n2c(-c3ccncc3)n[nH]c2=S)ccc1Cl`, 2.2%.
For the compound `COc1ccc(NC(=O)Nc2ccccc2SC)c(OC)c1`, the inhibition was 16.5%.
The figure for `C=CCn1c(C)cc(C(=O)Cn2nc(C(=O)O)c3ccccc3c2=O)c1C` is 0.5%; for `C/C=C(\C)C(=O)NCCN1C2=NC[C@H](C(C)C)N2C[C@H]1Cc1ccc(O)cc1` it is 1.5%; for `CCn1c(SCC(=O)Nc2cc(C)on2)nc2c(c1=O)SC(C)C2` (stereo not given) it is 8.4%.
The figure for `Cc1cccc(/C(N)=N/OC(=O)c2ccc(Br)o2)c1` is 12.6%.
As for `Cc1nc2c(C(=O)NCCc3ccccc3)c[nH]n2c(=O)c1Cl`, the figure is 60.3% (active); as for `CCOC(=O)C1(Cc2ccc(OC)cc2)CCN(C(=O)CCc2cccnc2)CC1`, 7.6%; as for `CCC1S/C(=N/C(=O)NC2CCCCC2)NC1=O` (stereo not given), -8.6%.
On to `OCc1ccc(O)c2ncccc12`, for which the inhibition was 27%.
The figure for `O=C(NCc1ccccc1)NCC12CC3CC(CC(C3)C1)C2` is 1.8%; for `CN=c1scc(-c2cccs2)n1/N=C/c1ccccc1O` it is 5.2%.
Regarding `COC(=O)/C=C1\SC(=NC(=O)c2ccc(C)cc2)NC1=O`, the inhibition is 3.6%.
For the compound `CC(C)CC(c1nnnn1CCc1ccccc1)N1CCN(C(=O)c2ccco2)CC1` (stereo not given), the inhibition was 7.4%.
The figure for `Nc1nnc(SCCOc2ccccc2)s1` is 1.7%; for `CC[n+]1c(C)sc2cc(C)ccc21` it is 77% (active).
The figure for `COc1ccc(OC)c(-n2c(=S)[nH]c3c(sc(=S)n3-c3ccccc3)c2=O)c1` is 9.9%.
As for `CCCC(=O)n1nc(-c2cccnc2)nc1NCc1ccccc1`, the figure is 3.3%.
